8 molecules from PubChem BioAssay (Tox21) can be followed below.

In test [1] the target is Estrogen receptor beta (Homo sapiens) (UniProt Q92731). The test can be described thus: qHTS assay to identify small molecule antagonists of the estrogen receptor beta (ER-beta) signaling pathway (AID 1259378; active = well fitted inhibition curve with a large enough effect in the signal ratio in the repeat runs, not every such curve was filed as active; the % refers to the signal ratio; also: potency is read from the fitted curve at half-maximal effect). The essentials: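 ER-beta-UAS-bla HEK293T (GripTite) cells in 2% charcoal-stripped FBS medium were preincubated 6 hr at 37C, dosed with compound, then stimulated with 1 nM E2 (final) for 16 hr; beta-lactamase reporter read by B/G FRET fluorescence after 2 hr substrate loading.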

The nature of test [2]: qHTS assay to identify small molecule agonists of the androgen receptor (AR) signaling pathway in the presence of an antagonist - cell viability counter screen (AID 1259379). Also: nearly all actives have a fitted effect of over 25% in size. Also: potency is read from the fitted curve at half-maximal effect. The gist of the method:
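MDA-kb2 viability measured by CellTiter-Fluor fluorescence in the same wells as the luciferase signal; nilutamide 3.0uM final; 15-point compound titration; 16 hr at 37C.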

Test [3] in a line: qHTS assay to identify small molecule agonists of the estrogen receptor beta (ER-beta) signaling pathway - cell viability counter screen (AID 1259380). Also: nearly all actives have a fitted effect of over 30% in size. Also: potency is read from the fitted curve at half-maximal effect. The essentials: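 Measured: luminescence from CellTiter-Glo after 30 min at room temperature, added to wells already read for the LiveBLAzer FRET reporter (2 hr substrate); ER-beta-UAS-bla HEK293T cells had 16 hr compound treatment at 37C, 5% CO2.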

Test [4] addresses Androgen receptor (Homo sapiens) (UniProt P10275). The test can be described thus: qHTS assay to identify small molecule agonists of the androgen receptor (AR) signaling pathway in the presence of an antagonist (AID 1259381; calls by dose curve; also: nearly all actives have a fitted effect of over 15% in size). The essentials:
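Luminescent ONE-Glo read, 30min at room temperature, follows 16hr compound exposure (15 concentrations) of MDA-kb2 cells at 37C, 0% CO2, with nilutamide added at 3.0uM final.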

The nature of test [5]: qHTS assay to identify small molecule antagonists of the estrogen receptor beta (ER-beta) signaling pathway - cell viability counter screen (AID 1259382). Also: nearly all actives have a fitted effect of over 55% in size. Also: potency is read from the fitted curve at half-maximal effect. The essentials: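 Readout: luminescence, CellTiter-Glo, same wells as bla assay. System: ER-beta-UAS-bla GripTite HEK293T, 2% charcoal-stripped FBS. Exposure: compounds plus 1nM 17-beta-estradiol, 16 hr, 37C.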
The target in test [6] is Estrogen receptor (Homo sapiens) (UniProt P03372). Kind of test: qHTS assay to identify small molecule agonists of the estrogen receptor alpha (ER-alpha) signaling pathway in the presence of an antagonist (AID 1259383; calls by dose curve; also: top concentration of the series differs between compounds; nearly all actives have a fitted effect of over 15% in size). The gist of the method:
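Quantitative HTS confirmation: compounds titrated at 15 concentrations onto estrogen-deprived VM7Luc4E2 cells carrying a four-ERE luciferase construct, with ICI-182,780 present at 10.0nM final. Signal is luminescence after 22hr exposure.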

Test [7] is described as follows: qHTS assay to identify small molecule agonists or antagonists of the thyroid stimulating hormone receptor (TSHR) signaling pathway - wild type cell line counter screen (AID 1259384; calls by dose curve). The essentials:
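Wild-type HEK293 cells were plated 18 h at 37 C/5% CO2, pin-dosed with compound plus Ro20-1724 medium, held 30 min at room temperature, then given cAMP-d2 and anti-cAMP-cryptate; fluorescence was read after 1 h. Fifteen concentrations, triplicate.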

For test [8], the target named is Thyrotropin receptor (Homo sapiens) (UniProt P16473). Kind of test: qHTS assay to identify small molecule antagonists of the thyroid stimulating hormone receptor (TSHR) signaling pathway (AID 1259385; calls by dose curve; also: nearly all actives have a fitted effect of over 20% in size). The gist of the method:
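TSHR-HEK293 cells were plated and held 18 h at 37C/5% CO2, then given compound plus Ro20-1724 and stimulated with TSH at 1.5 ng/mL final. After 30 min at room temperature, cAMP was detected with cAMP-d2/anti-cAMP-cryptate (1 h) by fluorescence.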

Test [9] in a line: qHTS assay to identify small molecule agonists of the estrogen receptor alpha (ER-alpha) signaling pathway in the presence of an antagonist - cell viability counter screen (AID 1259386).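 Also: series mostly up to about 92 µM; cells exposed to compounds for 22 h at 37 °C before the viability read; nearly all actives have a fitted effect of over 30% in size.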 The essentials:
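The test measures whether compounds kill ER-alpha reporter cells (VM7Luc4E2) under antagonist co-treatment (ICI-182,780, 10.0nM). Fluorescence from CellTiter-Fluor is read after a 22hr exposure.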

Test [10] concerns the target Progesterone receptor (Homo sapiens) (UniProt P06401). The test can be described thus: qHTS assay to identify small molecule agonists of the progesterone receptor (PR) signaling pathway (AID 1346784; calls by dose curve; also: nearly all actives have a fitted effect of over 30% in size). The gist of the method:
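Fluorescence from LiveBLAzer B/G FRET substrate cleavage (2 hr, RT) reported PR activation in PR-UAS-bla HEK 293T cells treated 16 hr at 37C/5% CO2 with compounds; medium contained 2% charcoal-stripped FBS.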

Test [11] can be described thus: qHTS assay to identify small molecule agonists of the TGF-beta/Smad signaling pathway - cell viability counter screen (AID 1346829). Also: top concentration of the series differs between compounds; nearly all actives have a fitted effect of over 45% in size. The gist of the method: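 Tox21 qHTS format: SBE-bla HEK 293T cells treated with DMSO-dissolved compounds for 5 hr; CellTiter-Glo luminescence after 30 min at room temperature.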
For test [12], the target named is Thyrotropin-releasing hormone receptor (Homo sapiens) (UniProt P34981). Kind of test: qHTS assay to identify small molecule antagonists of the thyrotropin-releasing hormone receptor (TRHR) signaling pathway (AID 1346877; active = well fitted inhibition curve with a large enough effect in the repeat runs, not every such curve was filed as active; also: series mostly up to about 51 µM). The gist of the method: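 Overnight-plated (18 h, 37 °C) HEK293 cells expressing TRHR were dye-loaded 2 h, treated with compound, then stimulated with TRH at 1 nM final. Fluorescence intensity was captured every second for 3 min.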

Test [13] shares this target. The test can be described thus: qHTS assay to identify small molecule agonists of the thyrotropin-releasing hormone receptor (TRHR) signaling pathway (AID 1346891; calls by dose curve;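 also: HEK293 cells expressing TRHR with calcium dye readout; series mostly up to about 58 µM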). The gist of the method: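 Compounds were tested as agonists at 15 concentrations, in triplicate, on TRHR-Hek293 cells; calcium-sensitive dye fluorescence was recorded for 3 min following addition.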
Test [14] addresses Progesterone receptor (Homo sapiens) (UniProt P06401). Kind of test: qHTS assay to identify small molecule antagonists of the progesterone receptor (PR) signaling pathway (AID 1346795; active = well fitted inhibition curve with a large enough effect in the signal ratio in the repeat runs, not every such curve was filed as active; the % refers to the signal ratio; also: potency is read from the fitted curve at half-maximal effect). The gist of the method:
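Fluorescence intensity measured 2 hr after adding beta-lactamase FRET substrate to PR-UAS-bla HEK293T cells that had been co-treated 16 hr with compound and 1 nM R5020 (final concentration) in 2% charcoal-stripped FBS.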

Test [15] is described as follows: qHTS assay to identify small molecule antagonists of the progesterone receptor (PR) signaling pathway - cell viability counter screen (AID 1346798). Also: series mostly up to about 92 µM; nearly all actives have a fitted effect of over 50% in size. The essentials:
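CellTiter-Glo luminescence; PR-UAS-bla HEK293T, 3,000 cells/well; compound + R5020, 16 hr, 37C/5% CO2; 30 min RT before read.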

A short description of test [16]: qHTS assay to identify small molecule agonists of the progesterone receptor (PR) signaling pathway - cell viability counter screen (AID 1346799; calls by dose curve; also: nearly all actives have a fitted effect of over 45% in size). The essentials:
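In parallel with the beta-lactamase readout, cytotoxicity toward PR-UAS-bla HEK293T cells was measured by CellTiter-Glo luminescence following 16 hr compound incubation in 2% charcoal-stripped FBS medium.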

Test [17] in a line: qHTS assay to identify small molecule antagonists of the TGF-beta/Smad signaling pathway - cell viability counter screen (AID 1346824). Also: nearly all actives have a fitted effect of over 50% in size. The gist of the method:
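SBE-bla HEK 293T cells were plated overnight at 37 C, then given compounds in DMSO plus TGF-beta1 (added as 0.25 ng/mL solution) for 5 hr. After the bla read, CellTiter-Glo was added to the same wells and luminescence read after 30 min at room temperature.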

Test [18] is described as follows: qHTS assay to identify small molecule agonists of the TGF-beta/Smad signaling pathway (AID 1346859; active = well fitted activation curve with a large enough effect in the signal ratio in the repeat runs, not every such curve was filed as active; the % refers to the signal ratio; also: potency is read from the fitted curve at half-maximal effect; as to activation: series mostly up to about 77 µM). The essentials:
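After overnight seeding, SBE-bla HEK 293T cells are dosed with compounds in DMSO and kept 5 hr at 37 C, 5% CO2. LiveBLAzer-type FRET substrate is then applied for 2 hr at room temperature.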

Test [19] can be described thus: Human pregnane X receptor (PXR) small molecule agonists, qHTS cell viability counter screen (AID 1346977). Also: nearly all actives have a fitted effect of over 50% in size. Also: potency is read from the fitted curve at half-maximal effect. The essentials:
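Viability counter screen: CellTiter-Fluor signal in PXR-Luc HepG2 cells, 24hr compound exposure, 37C, 5% CO2.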

The target of test [20] is Estrogen receptor beta (Homo sapiens) (UniProt Q92731). Kind of test: qHTS assay to identify small molecule agonists of the estrogen receptor beta (ER-beta) signaling pathway (AID 1259377; active = well fitted activation curve with a large enough effect in the signal ratio in the repeat runs, not every such curve was filed as active; the % refers to the signal ratio; also: potency is read from the fitted curve at half-maximal effect). The gist of the method:
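qHTS in ER-beta-UAS-bla HEK293T cells: 6 hr settling, then 16 hr compound at 37C, then LiveBLAzer substrate 2 h at RT before fluorescence reading.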

The structures appear in SMILES notation. Values without a mark were called inactive. Results filed as inconclusive are left out. Calls of active or inactive are those of the source. Unless noted, calls follow the shape of the dose curve; as a rule, active = well fitted curve in the direction sought with a large enough effect in the repeat runs; inconclusive = weak or mixed curves; inactive = no such curve, though single readings can be large; an effect the other way counts as inactive or inconclusive.

Chain of Estrogen receptor (Homo sapiens) (P03372 whole entry, looked up): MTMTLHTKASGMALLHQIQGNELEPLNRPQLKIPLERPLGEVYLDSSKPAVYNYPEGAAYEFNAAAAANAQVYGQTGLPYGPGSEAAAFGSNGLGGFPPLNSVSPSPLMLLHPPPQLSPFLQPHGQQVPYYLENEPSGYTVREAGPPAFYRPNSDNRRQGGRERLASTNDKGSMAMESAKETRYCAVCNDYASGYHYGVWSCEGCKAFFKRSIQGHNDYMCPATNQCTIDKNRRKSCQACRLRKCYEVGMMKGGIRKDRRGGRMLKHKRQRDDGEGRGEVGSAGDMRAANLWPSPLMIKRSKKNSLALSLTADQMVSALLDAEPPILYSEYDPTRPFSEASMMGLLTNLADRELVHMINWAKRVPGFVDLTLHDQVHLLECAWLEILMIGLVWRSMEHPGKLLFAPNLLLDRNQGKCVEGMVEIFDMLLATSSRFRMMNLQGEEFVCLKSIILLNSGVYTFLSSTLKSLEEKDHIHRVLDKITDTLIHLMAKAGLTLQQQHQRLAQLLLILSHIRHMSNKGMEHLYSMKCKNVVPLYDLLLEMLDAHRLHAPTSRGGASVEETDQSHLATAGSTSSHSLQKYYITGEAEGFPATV
Chain of Progesterone receptor (Homo sapiens) (P06401 whole entry, looked up): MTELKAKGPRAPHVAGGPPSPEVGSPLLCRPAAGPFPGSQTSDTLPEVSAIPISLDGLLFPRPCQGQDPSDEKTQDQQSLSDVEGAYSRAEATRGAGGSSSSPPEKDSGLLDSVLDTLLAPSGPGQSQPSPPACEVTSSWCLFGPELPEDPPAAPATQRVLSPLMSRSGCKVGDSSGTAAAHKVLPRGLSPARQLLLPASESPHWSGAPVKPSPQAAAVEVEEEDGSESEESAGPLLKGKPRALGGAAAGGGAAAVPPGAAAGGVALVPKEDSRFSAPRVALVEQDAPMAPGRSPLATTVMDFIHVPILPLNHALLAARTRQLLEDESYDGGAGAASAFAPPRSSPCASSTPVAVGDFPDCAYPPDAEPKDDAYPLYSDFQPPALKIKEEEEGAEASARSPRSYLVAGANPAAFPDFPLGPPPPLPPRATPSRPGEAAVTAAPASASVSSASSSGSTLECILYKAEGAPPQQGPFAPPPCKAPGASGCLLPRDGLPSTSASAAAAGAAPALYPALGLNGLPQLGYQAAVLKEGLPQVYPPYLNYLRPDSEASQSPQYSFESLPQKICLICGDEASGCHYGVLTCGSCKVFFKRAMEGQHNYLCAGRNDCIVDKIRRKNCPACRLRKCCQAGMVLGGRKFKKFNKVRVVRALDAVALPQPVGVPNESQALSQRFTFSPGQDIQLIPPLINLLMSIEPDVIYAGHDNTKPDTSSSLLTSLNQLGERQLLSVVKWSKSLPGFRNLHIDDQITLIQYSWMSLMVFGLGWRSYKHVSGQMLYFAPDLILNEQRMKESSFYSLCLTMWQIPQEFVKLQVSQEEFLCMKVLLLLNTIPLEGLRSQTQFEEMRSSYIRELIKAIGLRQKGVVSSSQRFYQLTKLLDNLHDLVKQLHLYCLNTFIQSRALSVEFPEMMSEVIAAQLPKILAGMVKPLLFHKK
Chain of Estrogen receptor beta (Homo sapiens) (Q92731 whole entry, looked up): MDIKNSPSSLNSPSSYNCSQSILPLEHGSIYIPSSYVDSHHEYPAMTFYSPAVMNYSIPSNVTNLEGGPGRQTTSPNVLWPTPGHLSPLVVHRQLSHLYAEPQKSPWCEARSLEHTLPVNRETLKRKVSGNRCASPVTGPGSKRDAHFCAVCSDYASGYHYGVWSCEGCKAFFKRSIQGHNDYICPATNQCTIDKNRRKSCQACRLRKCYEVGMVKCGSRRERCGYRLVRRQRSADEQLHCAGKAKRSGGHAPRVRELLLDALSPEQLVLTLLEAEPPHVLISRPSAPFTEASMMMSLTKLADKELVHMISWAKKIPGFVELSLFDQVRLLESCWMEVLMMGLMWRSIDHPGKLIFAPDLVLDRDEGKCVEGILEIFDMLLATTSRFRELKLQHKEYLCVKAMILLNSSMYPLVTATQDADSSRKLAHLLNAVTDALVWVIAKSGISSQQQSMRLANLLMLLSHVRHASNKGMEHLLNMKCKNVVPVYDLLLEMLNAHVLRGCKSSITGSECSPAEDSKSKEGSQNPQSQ
Chain of Thyrotropin receptor (Homo sapiens) (P16473 whole entry, looked up): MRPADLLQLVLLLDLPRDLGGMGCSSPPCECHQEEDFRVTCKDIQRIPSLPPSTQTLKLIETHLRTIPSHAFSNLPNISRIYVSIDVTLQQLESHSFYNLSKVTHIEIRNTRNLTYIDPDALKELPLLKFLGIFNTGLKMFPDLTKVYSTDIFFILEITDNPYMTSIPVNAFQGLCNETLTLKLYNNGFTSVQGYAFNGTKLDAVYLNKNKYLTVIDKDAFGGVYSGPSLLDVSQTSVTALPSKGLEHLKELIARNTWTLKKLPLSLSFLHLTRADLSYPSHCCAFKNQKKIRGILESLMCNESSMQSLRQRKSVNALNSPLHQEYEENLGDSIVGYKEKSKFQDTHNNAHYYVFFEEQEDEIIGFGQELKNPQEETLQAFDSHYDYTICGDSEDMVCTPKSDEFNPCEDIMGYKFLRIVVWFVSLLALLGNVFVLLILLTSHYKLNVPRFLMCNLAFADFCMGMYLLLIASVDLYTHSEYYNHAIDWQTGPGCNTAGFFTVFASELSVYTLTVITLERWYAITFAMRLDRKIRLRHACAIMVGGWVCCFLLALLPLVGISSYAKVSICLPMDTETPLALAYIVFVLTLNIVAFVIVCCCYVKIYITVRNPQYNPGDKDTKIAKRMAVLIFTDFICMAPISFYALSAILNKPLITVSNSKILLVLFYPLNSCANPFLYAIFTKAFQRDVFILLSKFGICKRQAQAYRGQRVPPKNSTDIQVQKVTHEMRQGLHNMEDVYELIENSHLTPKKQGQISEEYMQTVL
Chain of Thyrotropin-releasing hormone receptor (Homo sapiens) (P34981 whole entry, looked up): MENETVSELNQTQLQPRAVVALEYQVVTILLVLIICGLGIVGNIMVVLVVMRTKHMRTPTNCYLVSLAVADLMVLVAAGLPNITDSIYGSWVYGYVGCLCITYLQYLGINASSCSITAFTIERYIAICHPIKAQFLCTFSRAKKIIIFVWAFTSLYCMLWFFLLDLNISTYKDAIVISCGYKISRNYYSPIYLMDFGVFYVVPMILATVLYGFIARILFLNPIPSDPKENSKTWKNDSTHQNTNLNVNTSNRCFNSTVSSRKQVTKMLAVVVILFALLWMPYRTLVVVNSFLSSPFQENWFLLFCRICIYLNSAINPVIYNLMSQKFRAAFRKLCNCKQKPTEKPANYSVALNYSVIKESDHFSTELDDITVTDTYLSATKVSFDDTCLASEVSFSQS
Chain of Androgen receptor (Homo sapiens) (P10275 whole entry, looked up): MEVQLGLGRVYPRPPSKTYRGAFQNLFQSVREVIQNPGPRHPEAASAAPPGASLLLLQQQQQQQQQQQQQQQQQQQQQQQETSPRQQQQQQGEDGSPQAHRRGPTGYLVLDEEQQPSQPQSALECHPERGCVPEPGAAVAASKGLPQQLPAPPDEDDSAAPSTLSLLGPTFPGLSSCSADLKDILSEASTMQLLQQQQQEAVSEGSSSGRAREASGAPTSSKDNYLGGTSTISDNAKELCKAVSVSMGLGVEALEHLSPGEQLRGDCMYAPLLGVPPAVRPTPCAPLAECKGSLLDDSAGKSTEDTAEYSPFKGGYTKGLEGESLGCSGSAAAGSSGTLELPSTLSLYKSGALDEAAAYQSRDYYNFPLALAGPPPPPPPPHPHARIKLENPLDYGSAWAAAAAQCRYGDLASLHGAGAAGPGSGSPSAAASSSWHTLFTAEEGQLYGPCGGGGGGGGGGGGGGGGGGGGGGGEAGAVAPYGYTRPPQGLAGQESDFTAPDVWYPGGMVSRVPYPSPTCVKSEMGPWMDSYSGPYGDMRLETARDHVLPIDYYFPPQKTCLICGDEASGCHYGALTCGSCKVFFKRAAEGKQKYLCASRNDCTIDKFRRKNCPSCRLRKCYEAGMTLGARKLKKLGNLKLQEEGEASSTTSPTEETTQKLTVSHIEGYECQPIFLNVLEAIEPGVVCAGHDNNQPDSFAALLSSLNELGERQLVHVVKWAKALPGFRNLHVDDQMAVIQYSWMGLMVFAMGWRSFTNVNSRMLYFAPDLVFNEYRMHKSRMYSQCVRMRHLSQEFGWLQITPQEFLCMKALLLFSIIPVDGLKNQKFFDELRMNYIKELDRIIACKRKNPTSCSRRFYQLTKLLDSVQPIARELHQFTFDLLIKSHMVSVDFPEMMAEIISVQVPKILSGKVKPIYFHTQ

As to `CN(C)[C@@H](CCOc1cccc2ccccc12)c1ccccc1`, the Potency in test [1] is 29.8 µM (active); in [2] it was 29.8 µM (active); in test [3], 23.7 µM (active); in test [5], 15 µM (active). Moreover, the outcome in [4], in test [7] and in test [13] was inactive. For the same molecule, the Potency result in [6], in [8], in test [9], in test [10], in [11] and in test [12] was “inactive” throughout.
In the case of `COc1cccc(OC)c1C(=O)O`, the Potency entry in [1], in test [2], in [3], in test [5], in test [8] and in test [9] was “inactive” each time. Moreover, the Potency result in test [10], in test [14], in [15], in test [16], in test [17] and in test [11] was “inactive” in each case. For the same molecule, the Potency entry in [18], in [12] and in [19] was “inactive” each time. For the same molecule, the call in test [7] and in [13] was inactive.
Regarding `CC(C)(C)c1csc(-c2cc3cc(OCc4ccccc4CC(=O)O)ccc3o2)n1`, the Potency result in test [20], in test [6], in test [9], in test [17], in [11] and in test [12] was “inactive” in each case. In addition, the Potency in test [3] was 4.86 µM (active); in test [5], 27.3 µM (active); in [14], 43.3 µM (active); in test [19] it was 61.1 µM (active). In addition, the call in [7] and in [13] was inactive.
For the molecule `O=S(=O)(O)c1ccccc1/C=C/c1ccc(-c2ccc(/C=C/c3ccccc3S(=O)(=O)O)cc2)cc1`, the results for the Potency in [20] and in test [18] were 39.1 µM (active) and 44.3 µM (active), respectively. For the same molecule, the Potency entry in test [5], in test [6], in test [15], in test [16], in [17] and in [11] was “inactive” each time. For the same molecule, the Potency entry in [12] was “inactive”. Besides, the outcome in test [7] and in test [13] was inactive.
Regarding `COC(=O)C1=C(C)NC(C)=C(C(=O)OCCN2CCN(C(c3ccccc3)c3ccccc3)CC2)C1c1cccc([N+](=O)[O-])c1` (configuration not stated), the Potency result in test [20], in test [3], in test [5], in [6], in test [9] and in [10] was “inactive” throughout. The Potency result in test [14], in test [15], in [17], in test [11], in test [18] and in test [12] was “inactive” throughout. The molecule was called inactive in test [7] and in test [13].
Take `S=C([S-])NCCNC(=S)[S-].S=C([S-])NCCNC(=S)[S-].[Mn+2].[Zn+2]`: the Potency entry in test [20], in test [2], in [5], in [8], in test [9] and in test [10] was “inactive” in each case. The Potency result in test [17], in test [11] and in test [18] was “inactive” in each case. Further, the molecule was called inactive in [7].
`Oc1cc(Cl)cc(Cl)c1Cl`: the Potency result in [20], in [5], in [6], in test [8], in test [15] and in test [17] was “inactive” each time. In addition, in test [18], the Potency result was “inactive”. In addition, the Potency in [3] was 31.4 µM (active). The call in test [7] was inactive.
With `CCc1cccc(CC)c1NC(=O)CN(CC(=O)O)CC(=O)O`, the Potency result in test [1], in [2], in test [3], in [5], in test [6] and in [8] was “inactive” each time. Also, the Potency result in test [9], in test [10], in [14], in [15], in [17] and in [11] was “inactive” in each case. In addition, the Potency result in test [18] and in test [12] was “inactive” throughout. In addition, the result in test [7] and in [13] was inactive.
